Data taken from the supplement of paper PMC9492666.

Tests used:
HCC1937 = test: relative cell viability, compound + RSL3, vs DMSO (fraction of DMSO control); higher = less growth inhibition; settings: 72 h
MDA-MB-231 = test: as above; settings: 72 h
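Note: breast cancer cell viability read out with the CCK-8 kit after co-treatment of each compound with the ferroptosis inducer RSL3.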

| Structure (SMILES) | relative cell viability (HCC1937) | relative cell viability (MDA-MB-231) |
| --- | --- | --- |
| COCCNC(=O)Nc1ccc2nc(-c3cccs3)c(-c3cccs3)nc2c1 [Ac-CoA Synthase Inhibitor1] + COC(=O)c1ccc([C@H]2c3[nH]c4ccccc4c3C[C@H](C(=O)OC)N2C(=O)CCl)cc1 [RSL3] | 0.594 | 0.566 |
| CC(C)(C)c1ccc(-c2nc3ccccc3[nH]2)cc1 + COC(=O)c1ccc([C@H]2c3[nH]c4ccccc4c3C[C@H](C(=O)OC)N2C(=O)CCl)cc1 [RSL3] | 0.529 | 0.399 |
| CC1(C)CC[C@]2(C(=O)O[C@@H]3O[C@H](CO)[C@@H](O)[C@H](O)[C@H]3O)CC[C@]3(C)C(=CC[C@@H]4[C@@]5(C)CC[C@H](O[C@@H]6O[C@H](C(=O)O)[C@@H](O)[C@H](O)[C@H]6O)C(C)(C)[C@@H]5CC[C@]43C)[C@@H]2C1 [Chikusetsusaponin IVa] + COC(=O)c1ccc([C@H]2c3[nH]c4ccccc4c3C[C@H](C(=O)OC)N2C(=O)CCl)cc1 [RSL3] | 0.597 | 0.572 |
| O=C1c2cc(CO)cc(O)c2C(=O)c2c(O[C@@H]3O[C@H](CO)[C@@H](O)[C@H](O)[C@H]3O)cccc21 [Aloe-emodin-8-O-beta-D-glucopyranoside] + COC(=O)c1ccc([C@H]2c3[nH]c4ccccc4c3C[C@H](C(=O)OC)N2C(=O)CCl)cc1 [RSL3] | 0.368 | 0.544 |
| NC(=O)c1cccc(-c2cccc(OC(=O)NC3CCCCC3)c2)c1 + COC(=O)c1ccc([C@H]2c3[nH]c4ccccc4c3C[C@H](C(=O)OC)N2C(=O)CCl)cc1 [RSL3] | 0.407 | 0.707 |
| Cn1c2cc([S+](C)[O-])sc2c2cnn(Cc3cccc(N)c3)c(=O)c21 (configuration not stated) + COC(=O)c1ccc([C@H]2c3[nH]c4ccccc4c3C[C@H](C(=O)OC)N2C(=O)CCl)cc1 [RSL3] | 0.402 | 0.677 |
| O=C(Nc1ccc(C(O)(C(F)(F)F)C(F)(F)F)cc1)c1ccccc1Cl + COC(=O)c1ccc([C@H]2c3[nH]c4ccccc4c3C[C@H](C(=O)OC)N2C(=O)CCl)cc1 [RSL3] | 0.489 | 0.616 |
| CN(CCOc1ccc(CC2SC(=O)NC2=O)cc1)c1ccccn1 (configuration not stated) [Rosiglitazone] + COC(=O)c1ccc([C@H]2c3[nH]c4ccccc4c3C[C@H](C(=O)OC)N2C(=O)CCl)cc1 [RSL3] | 1.26 | 0.646 |
| O=c1c(O[C@@H]2O[C@H](CO)[C@@H](O)[C@H](O)[C@H]2O)c(-c2ccc(O)cc2)oc2cc(O)cc(O)c12 [Astragalin] + COC(=O)c1ccc([C@H]2c3[nH]c4ccccc4c3C[C@H](C(=O)OC)N2C(=O)CCl)cc1 [RSL3] | 0.586 | 0.645 |
| CCCCCCCCCCCCCCOc1ccc(C(=O)OCC(=O)N(C)CC(=O)OCC)o1 [Olumacostat Glasaretil] + COC(=O)c1ccc([C@H]2c3[nH]c4ccccc4c3C[C@H](C(=O)OC)N2C(=O)CCl)cc1 [RSL3] | 0.281 | 0.278 |
| O=C(O)CN(CC(=O)O)c1ccccc1OCCOc1ccccc1N(CC(=O)O)CC(=O)O + COC(=O)c1ccc([C@H]2c3[nH]c4ccccc4c3C[C@H](C(=O)OC)N2C(=O)CCl)cc1 [RSL3] | 0.308 | 0.581 |
| CC(=O)Nc1nc(C)c(S(=O)(=O)Nc2ccc(C(O)(C(F)(F)F)C(F)(F)F)cc2)s1 + COC(=O)c1ccc([C@H]2c3[nH]c4ccccc4c3C[C@H](C(=O)OC)N2C(=O)CCl)cc1 [RSL3] | 0.484 | 0.952 |
| O=C(/C=C/c1ccc(/C=C/C(=O)Nc2ccc(C3=NCCN3)cc2)cc1)Nc1ccc(C2=NCCN2)cc1 + COC(=O)c1ccc([C@H]2c3[nH]c4ccccc4c3C[C@H](C(=O)OC)N2C(=O)CCl)cc1 [RSL3] | 0.296 | 0.378 |
| CCCCCCCCCCCCC/C=C/[C@@H](O)[C@@H](N)CO + COC(=O)c1ccc([C@H]2c3[nH]c4ccccc4c3C[C@H](C(=O)OC)N2C(=O)CCl)cc1 [RSL3] | 0.0823 | 0.167 |
| CC(C)(C)NC(=O)[C@H]1CC[C@H]2[C@@H]3CC[C@H]4NC(=O)C=C[C@]4(C)[C@H]3CC[C@]12C [Finasteride] + COC(=O)c1ccc([C@H]2c3[nH]c4ccccc4c3C[C@H](C(=O)OC)N2C(=O)CCl)cc1 [RSL3] | 0.885 | 0.645 |
| O=C1/C(=C/c2cccs2)CC/C1=C\c1cccs1 + COC(=O)c1ccc([C@H]2c3[nH]c4ccccc4c3C[C@H](C(=O)OC)N2C(=O)CCl)cc1 [RSL3] | 0.357 | 0.49 |
